Screening results deposited in PubChem by several laboratories.
Compounds with a hit are over-represented: about 3.7% of the library has one in this group of screens.
FadD28 FP inh – blocks FadD28 binding to the bisubstrate probe. 360,000 compounds, 0.22% hits. inhibition, % at 12.5 µM. fluorescence polarization. AID 588549; in the data active means inhibition above about 8.5%, passing the limit was not always enough
Rv3671c protease – inhibits the M. tuberculosis serine protease Rv3671c. P9WHR9. 320,000 compounds, 0.048% hits. inhibition, % at 5.96 µM; in the data active means inhibition above about 38%;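 further: extracellular domain of Rv3671c used as enzyme; 0% = enzyme with DMSO and 100% = no enzyme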
GDH-TPI counter – GDH-TPI coupled enzyme inhibition counter-screen; GDH-TPI coupled enzyme counterscreen, NADH absorbance; inhibition, % at 4.8 µM; 360,000 compounds, 1.2% hits; in the data active means inhibition above about 30%;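 further: 0% = DMSO wells and 100% = wells lacking the enzyme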
Mtb FBA inh – Mtb fructose-bisphosphate aldolase inhibition | P9WQA3 | 360,000 compounds, 2.3% hits | inhibition, % at 1 µM | purified M. tuberculosis FBA, fluorescence read-out; in the data active means inhibition above about 27%;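 further: 0% = vehicle and 100% = reference inhibitor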
Mtb betalactam – beta-lactam sensitization of Mtb H37Rv; M. tuberculosis H37Rv growth with meropenem, percent inhibition; inhibition, % at 25 µM; 330,000 compounds, 0.27% hits; call rule not given here;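 further: growth measured after seven days incubation then overnight dye step; 0% = bacteria only wells and 100% = bacteria with antibiotic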
Mtb UGM inh – blocks M. tuberculosis UGM enzyme; inhibition, % at 10 µM; 320,000 compounds, 0.06% hits; P9WIQ1; AID 504406; purified UGM, fluorescence polarization probe displacement; in the data active means inhibition above about 10%, passing the limit was not always enough
Target sequence (P9WIQ1 whole entry, looked up): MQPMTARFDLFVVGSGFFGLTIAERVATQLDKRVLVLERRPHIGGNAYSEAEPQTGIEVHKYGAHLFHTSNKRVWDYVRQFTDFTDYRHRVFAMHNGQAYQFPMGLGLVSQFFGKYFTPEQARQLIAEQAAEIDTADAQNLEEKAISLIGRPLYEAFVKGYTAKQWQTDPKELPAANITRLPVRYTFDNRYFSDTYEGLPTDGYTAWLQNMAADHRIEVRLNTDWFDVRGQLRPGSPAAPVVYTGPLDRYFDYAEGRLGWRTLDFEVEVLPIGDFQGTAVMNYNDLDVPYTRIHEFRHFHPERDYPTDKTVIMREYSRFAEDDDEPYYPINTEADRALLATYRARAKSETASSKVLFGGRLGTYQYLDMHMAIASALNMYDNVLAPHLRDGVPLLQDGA
The depositor's hits bear a star; . = no result given; + = active, no number.

SMILES	FadD28 FP inh	Rv3671c protease	GDH-TPI counter	Mtb FBA inh	Mtb betalactam	Mtb UGM inh
COc1ccc(-n2c(SCC(N)=O)nc3sc4c(c3c2=O)CCN(C)C4)cc1	-2	8	35*	35*	-2	-1
Cc1cc(N(CCCl)CCCl)ccc1C=NNC(=O)c1cccnc1	4	.	51*	3	.	.
COc1ccc(/C=C2\SC(N)=NC2=O)cc1Br	-11	3	31*	-7	7	2
Oc1ccccc1C=Nc1ccccc1-c1nc2ccccc2[nH]1	-4	-8	18	128*	-1	1
COc1cc2[nH]c(=O)n(C3CCCCC3)c(=O)c2cc1OC	-3	10	2	4	8	1
CC1(C)CC(=O)c2sc(NC(=O)C3CC3)nc2C1	1	8	12	-1	-5	1
O=C(N/N=C/C(Br)=C/c1ccccc1)c1cccnc1	-3	-4	25	1	100	-3
C[C@H]1CN([C@@H](C)CO)C(=O)c2cccc(NS(=O)(=O)c3ccc(F)cc3)c2O[C@H]1CN(C)S(=O)(=O)c1cn(C)cn1	-3	0	5	0	3	-1
CCOc1ccc(OCCCC(=O)N2CCN(S(=O)(=O)c3ccccc3C#N)CC2)cc1	0	-5	-1	1	-6	1
O=C(Cc1ccccc1)NNC(=O)Nc1ccc(Cl)c(Cl)c1	-1	3	-5	2	2	3
COc1ccc(-c2cc(C(F)(F)F)nc(S(C)(=O)=O)n2)cc1	-8	-9	39*	7	96	-1
COc1ccc(C2C3=C(CC(c4ccco4)CC3=O)Nc3ccccc3N2C(C)=O)cc1 (configuration not stated)	-2	-4	34*	1	4	1
Cc1c(/C=N\NC(=O)c2c[nH]c3ccccc23)cnn1C	-1	1	17	-2	5	1
O=C(c1nc2ccc(Cl)cn2c1CN1CCC[C@H]1CO)N1CCc2ccccc2C1	-1	.	5	3	.	.
CC1(C)Cc2ccccc2-c2nc(NCCO)n(-c3ccccc3)c(=O)c21	0	-2	18	173*	10	2
COc1cc(C(=O)NCC(=O)N/N=C/c2ccco2)cc(OC)c1OC	2	7	2	-3	2	4
CC(CC(=O)Nc1ccc2c(c1)c(=O)n(C)n2Cc1ccc(Cl)cc1)C(F)(F)F (configuration not stated)	0	.	11	143*	.	.
Cc1ccc(-c2nnc(NC(=O)c3ccco3)s2)cc1	0	-4	23	1	-4	-1
Cc1ccc(-c2ccc(/C=N/NC(=O)Cc3nnc(N)s3)o2)cc1Cl	-8	1	29	2	95	0
COc1ccc(/C=C(\NC(=O)c2ccccc2)C(=O)N/N=C/c2sccc2C)cc1	-2	-1	40*	2	4	-1
CN1CCN(Cc2c(O)ccc3cc(-c4ccccn4)c(=O)oc23)CC1	0	-9	11	+	-8	4
Cc1ccsc1/C=N/NC(=O)c1nnn(-c2nonc2N)c1-c1ccc2c(c1)OCO2	0	-2	32*	-4	8	-3
Nc1ccc(C(=O)N/N=C/c2c[nH]c3ccccc23)cc1	0	-5	41*	0	2	1
Cc1nnc(Nc2ccc(S(N)(=O)=O)cc2)c2ccccc12	-4	-3	34*	1	0	1
NC(=S)N/N=C/c1c[nH]c2ccccc12	-4	-2	56*	-1	96	-1
COc1ccc2[nH]c(C(=O)Nc3ccc(F)cc3Br)cc2c1	-2	0	32*	6	11	0
OC(c1ccc(Cl)cc1)c1ncc(-c2ccc(Oc3ccccc3)cc2)[nH]1 (configuration not stated)	0	.	11	4	.	.
COc1cc(OC)cc(C(=O)Nn2c(C)nc3ccccc3c2=O)c1	-4	-3	-8	1	-8	1
CN(C)c1ccc(/C=C(/NC(=O)c2ccccc2)C(=O)NCCCn2ccnc2)cc1	1	-13	33*	-4	62	-3
ClC(Cl)(Cl)c1nc2ccccc2n2nncc12	-3	-11	-3	-6	8	0
